# Reference: PubChem BioAssay
# Active and inactive are the calls of the source. Unless noted, no stated cut-off is given here; in the data, active means inhibition above about 80%; inactive means the rest.
# Columns and labels:
# [1] = target: NAD(+) hydrolase SARM1 (Homo sapiens) (UniProt Q6SZW1); assay: blocking NAD cleavage by SARM1 SAM-TIR – cell lysate, NAD-Glo luminescence (AID 1508614;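 active means compound whose remaining NAD level is above about 45 nM, limit read from the data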); settings: SAM-TIR HEK293T lysate NADase, at 1 µM, stronger effect = higher value
# [2] = target: Mitogen-activated protein kinase 7 (Homo sapiens) (UniProt Q13164); assay: Gal4-ERK5 driven luciferase induction – cell-based, HTS, primary screen (AID 1508626;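 active means luciferase signal above three times the same-plate solvent-only control wells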;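 further: luciferase driven by Gal4-ERK5 fusion binding five Gal4 sites before minimal TATA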); settings: HeLa Gal4-ERK5 transactivation, 18 h, at 5 µM, stronger effect = higher value
# [3] = galactose survival enhancers in mitochondrial complex I cybrids – cell-based, galactose medium, ATP luminescence, primary screen (AID 1645843;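 active means z-score of at least 1.8 in each of two replicates, scored against plate mean and spread of sample wells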;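 further: positive z means more ATP and so rescue of galactose-driven cybrid death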); settings: complex I mutant cybrid cells, 72 h, stronger effect = higher value
# [4] = growth inhibition, single agent or in combination, cell-based, chromothripsis tumors, cisplatin or BGB combos (AID 1671449); settings: LFS_MB_P medulloblastoma cells;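 further: cells exposed for 96 hours; 0% = vehicle DMSO and 100% = killing by high DMSO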
# [5] = growth inhibition, single agent and combos, cell-based, chromothripsis tumors, cisplatin or BGB combos (AID 1671450); settings: HDN33 neuroblastoma cells, stronger effect = higher value;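 further: cells exposed to compound for four days; 0% = vehicle DMSO and 100% = cell killing by high DMSO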
# [6] = growth inhibition, single agents and combos, ICB984, cell-based, cisplatin or BGB combos, synergistic combos for chromothripsis tumors (AID 1671451; call rule not given here;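 further: cells exposed for 96 hours before readout; 0% = vehicle DMSO and 100% = killing by high DMSO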); settings: ICB984 medulloblastoma cells, drug combinations, stronger effect = higher value
# [7] = growth inhibition, single agents and combos, LFS_MB_1R, cell-based, cisplatin or BGB combos, synergistic combos for chromothripsis tumors (AID 1671452); settings: LFS_MB_1R medulloblastoma cells, stronger effect = higher value;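 further: cells exposed for 96 hours before readout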
# [8] = growth inhibition, single agents and combos, HTB85, cell-based, BGB or cisplatin IC20 combos, synergistic combos for chromothripsis tumors (AID 1671453); settings: HTB85 osteosarcoma cells, drug combinations, stronger effect = higher value;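 further: cells exposed for 96 hours before readout; 0% = vehicle DMSO and 100% = high DMSO killing control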
# [9] = growth inhibition, single agents and combos, CRL2098, cell-based, BGB or cisplatin IC20 combos, synergistic combos for chromothripsis tumors (AID 1671454); settings: CRL2098 osteosarcoma cells, drug combinations, stronger effect = higher value;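 further: cells exposed for 96 h before readout; 0% = vehicle DMSO and 100% = killing by high DMSO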
# [10] = growth inhibition, single agents and combos, HD-MB03, cell-based, BGB or cisplatin IC20 combos, synergistic combos for chromothripsis tumors (AID 1671455; in the data active means inhibition above about 83%;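 further: 0% = vehicle DMSO and 100% = high DMSO as cytotoxic control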); settings: HD-MB03 medulloblastoma cells, stronger effect = higher value
# [11] = growth inhibition, single agents and combos, UWB1.289, cell-based, BGB or cisplatin combos, synergistic combos for chromothripsis tumors (AID 1671456); settings: UWB1.289 ovarian carcinoma cells, stronger effect = higher value;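 further: cells exposed to compound for four days; 0% = vehicle DMSO and 100% = killing by high DMSO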
# [12] = growth inhibition, single agents and combos, LFS_MB_2R, cell-based, cisplatin combos, synergistic combos for chromothripsis tumors (AID 1671457); settings: LFS_MB_2R medulloblastoma cells, stronger effect = higher value;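 further: cells exposed to compound for four days before readout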
# [13] = growth inhibition, MDA-MB-436, cell-based, BGB or cisplatin combos, synergistic combos for chromothripsis tumors (AID 1671458; call rule not given here;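 further: cells exposed for 96 hours; 0% = vehicle DMSO and 100% = killing by high DMSO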); settings: MDA-MB-436 breast carcinoma growth inhibition, drug combinations, stronger effect = higher value
# [14] = UWB1.289_BRCA1 ovarian cancer growth, cell-based, BGB or cisplatin combinations (AID 1671459); settings: UWB1.289 BRCA1 ovarian carcinoma, drug combinations, stronger effect = higher value
# [15] = drug combination toxicity in non-malignant astrocytes – cell-based, BGB or cisplatin IC20 combos, cytotoxicity control for chromothriptic childhood tumor combination screen (AID 1671460); settings: Human astrocytes, viability inhibition, drug combinations, at 0.5 µM, stronger effect = higher value;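 further: cells exposed to compounds for 96 hours before viability readout; 0% = vehicle and 100% = killing control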
# [16] = BT084 cell growth, single and combined drugs, ICGC_MB145, cisplatin and BGB IC40 combos (AID 1671461); settings: BT084 medulloblastoma cells, drug combinations, stronger effect = higher value;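 further: cells exposed to drugs for 96 hours; 0% = vehicle DMSO and 100% = high DMSO full killing control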
# [17] = RCMB18 cell growth, single agent and combined, cisplatin and BGB IC40 combos (AID 1671462); settings: RCMB18 medulloblastoma cells, stronger effect = higher value;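 further: cells exposed to compound for four days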
# [18] = CRL1545 cell growth, single agent and combined, cisplatin and BGB IC20 combos (AID 1671464); settings: CRL1545 osteosarcoma cells, stronger effect = higher value;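 further: cells exposed to compound for 96 hours before readout; 0% = vehicle DMSO and 100% = high DMSO killing control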
# [19] = measured here: combination with BGB IC40, at 0.05 µM
# [20] = measured here: with BGB IC20 combination, at 0.5 µM
# [21] = measured here: with cisplatin IC20 combination, at 0.5 µM
# [22] = measured here: combination with cisplatin, at 0.5 µM
# [23] = measured here: combination with cisplatin, at 5 µM
# Chain of NAD(+) hydrolase SARM1 (Homo sapiens) (Q6SZW1 whole entry, looked up, the tested form may be a part): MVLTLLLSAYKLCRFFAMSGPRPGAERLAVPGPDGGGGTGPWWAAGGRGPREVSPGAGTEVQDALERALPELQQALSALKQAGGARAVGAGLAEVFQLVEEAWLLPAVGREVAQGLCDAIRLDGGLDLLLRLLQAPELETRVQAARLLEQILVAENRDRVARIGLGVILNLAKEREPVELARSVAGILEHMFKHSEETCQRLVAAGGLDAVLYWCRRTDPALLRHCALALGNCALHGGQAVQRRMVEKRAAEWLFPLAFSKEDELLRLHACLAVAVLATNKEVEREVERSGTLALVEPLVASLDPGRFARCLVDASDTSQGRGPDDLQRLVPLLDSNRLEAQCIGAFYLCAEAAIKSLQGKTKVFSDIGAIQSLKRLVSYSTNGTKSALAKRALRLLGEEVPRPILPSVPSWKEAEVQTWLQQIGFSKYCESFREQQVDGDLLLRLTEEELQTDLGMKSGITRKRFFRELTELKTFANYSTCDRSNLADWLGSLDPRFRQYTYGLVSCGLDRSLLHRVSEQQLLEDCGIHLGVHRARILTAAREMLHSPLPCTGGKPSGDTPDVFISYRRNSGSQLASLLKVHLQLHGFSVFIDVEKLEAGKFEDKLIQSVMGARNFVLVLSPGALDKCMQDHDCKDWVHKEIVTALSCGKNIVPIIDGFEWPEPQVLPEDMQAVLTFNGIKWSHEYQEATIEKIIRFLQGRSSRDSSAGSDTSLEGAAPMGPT
# Chain of Mitogen-activated protein kinase 7 (Homo sapiens) (Q13164 whole entry, looked up, the tested form may be a part): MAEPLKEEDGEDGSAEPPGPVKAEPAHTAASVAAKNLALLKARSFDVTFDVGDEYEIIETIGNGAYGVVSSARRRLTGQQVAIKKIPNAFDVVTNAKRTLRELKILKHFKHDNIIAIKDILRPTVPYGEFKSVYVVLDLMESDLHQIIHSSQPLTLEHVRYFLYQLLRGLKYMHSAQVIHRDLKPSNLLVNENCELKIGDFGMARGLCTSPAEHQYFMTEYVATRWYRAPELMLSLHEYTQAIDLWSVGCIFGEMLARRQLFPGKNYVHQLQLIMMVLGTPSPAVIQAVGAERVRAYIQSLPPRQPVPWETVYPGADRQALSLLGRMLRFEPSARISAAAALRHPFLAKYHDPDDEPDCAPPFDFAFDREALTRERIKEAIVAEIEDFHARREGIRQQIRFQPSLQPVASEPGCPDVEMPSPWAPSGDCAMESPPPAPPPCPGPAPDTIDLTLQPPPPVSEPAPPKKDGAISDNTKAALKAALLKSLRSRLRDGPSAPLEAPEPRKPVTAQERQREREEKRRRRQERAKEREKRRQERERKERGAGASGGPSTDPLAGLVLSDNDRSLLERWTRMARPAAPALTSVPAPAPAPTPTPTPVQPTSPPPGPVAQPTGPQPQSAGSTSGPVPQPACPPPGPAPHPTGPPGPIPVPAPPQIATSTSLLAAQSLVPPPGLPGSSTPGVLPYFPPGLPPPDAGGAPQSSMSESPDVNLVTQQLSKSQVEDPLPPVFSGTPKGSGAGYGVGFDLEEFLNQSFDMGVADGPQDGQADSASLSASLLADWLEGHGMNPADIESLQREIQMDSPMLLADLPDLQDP
smiles,measurement,setting,value
CCn1cc(C(=O)O)c(=O)c2cc3c(cc21)OCO3,remaining NAD,[1],10 nM (inactive)
same,luciferase signal,[2],88 AU (inactive)
same,z-score,[3],0.245 (inactive)
same,inhibition,"[4]; at 0.5 µM, stronger effect = higher value",-36.8% (inactive)
same,inhibition,"[4]; measured here: combination with BGB IC20, at 0.005 µM",-15.7%
same,inhibition,"[4]; measured here: combination with BGB IC40, at 0.005 µM",-20.3%
same,inhibition,[4]; [19],-2.68%
same,inhibition,"[4]; measured here: combination with cisplatin, at 0.5 µM, stronger effect = higher value",-50%
same,inhibition,"[4]; measured here: combination with cisplatin, at 5 µM, stronger effect = higher value",-47.2%
same,inhibition,"[5]; BGB combo, at 5 µM",-6.85%
same,inhibition,[5]; at 0.5 µM,11.7% (inactive)
same,inhibition,"[5]; cisplatin combo, at 5 µM",-11.4%
same,inhibition,[5]; [20],31.7%
same,inhibition,[5]; [21],-3.7%
same,inhibition,"[5]; single agent, at 5 µM",13.3%
same,inhibition,"[6]; BGB IC20 combo, at 0.005 µM",-17.2%
same,inhibition,"[6]; BGB IC40 combo, at 0.005 µM",7.28%
same,inhibition,"[6]; BGB IC40 combo, at 0.05 µM",6.59%
same,inhibition,[6]; at 0.5 µM,-11.6% (inactive)
same,inhibition,"[6]; cisplatin combo, at 0.05 µM",6.59%
same,inhibition,"[6]; cisplatin combo, at 0.5 µM",-23.1%
same,inhibition,"[6]; cisplatin combo, at 5 µM",6.27%
same,inhibition,"[6]; measured here: 5 uM single agent, at 5 µM",-34.2%
same,inhibition,[7]; at 0.5 µM,0.84% (inactive)
same,inhibition,[7]; [19],-15.9%
same,inhibition,[7]; [22],-7.75%
same,inhibition,[7]; [23],-5.64%
same,inhibition,[8]; at 0.5 µM,-2.07% (inactive)
same,inhibition,"[8]; measured here: with BGB IC20, at 0.5 µM",-19.1%
same,inhibition,"[8]; measured here: with BGB IC20, at 5 µM",-10.5%
same,inhibition,"[8]; measured here: with cisplatin IC20, at 0.5 µM",12%
same,inhibition,"[8]; measured here: with cisplatin IC20, at 5 µM",2.66%
same,inhibition,"[8]; single agent, at 5 µM",-16.7%
same,inhibition,[9]; at 0.5 µM,-34.7% (inactive)
same,inhibition,"[9]; measured here: combination with BGB at IC20, at 0.5 µM",-42.4%
same,inhibition,"[9]; measured here: combination with cisplatin at IC20, at 0.5 µM",-29.3%
same,inhibition,[10]; at 0.5 µM,1.11% (inactive)
same,inhibition,"[10]; measured here: combo with BGB at IC20, at 0.5 µM",-0.045%
same,inhibition,"[10]; measured here: combo with cisplatin at IC20, at 0.5 µM",-3.84%
same,inhibition,[11]; at 0.5 µM,2.29% (inactive)
same,inhibition,"[11]; measured here: inhibition with BGB combination, at 0.05 µM",-2.14%
same,inhibition,"[11]; measured here: inhibition with cisplatin combination, at 0.05 µM",-6.63%
same,inhibition,[12]; at 0.5 µM,-21.9% (inactive)
same,inhibition,[12]; [22],-20.2%
same,inhibition,[12]; [23],-21.2%
same,inhibition,[13]; at 0.5 µM,-14.4% (inactive)
same,inhibition,"[13]; measured here: BGB combination, at 0.5 µM",-16.2%
same,inhibition,"[13]; measured here: BGB combination, at 5 µM",-18.6%
same,inhibition,"[13]; measured here: cisplatin combination, at 0.5 µM",-20.7%
same,inhibition,"[13]; measured here: cisplatin combination, at 5 µM",-20.6%
same,inhibition,"[14]; BGB combination, concentration series, at 5 µM",-2.14%
same,inhibition,[14]; at 0.5 µM,1.91% (inactive)
same,inhibition,"[14]; cisplatin combination, concentration series, at 5 µM",15.4%
same,inhibition,[15],-0.34% (inactive)
same,inhibition,[15]; measured here: combo with BGB IC20,2.16%
same,inhibition,[15]; measured here: combo with cisplatin IC20,-8.86%
same,inhibition,[16]; at 0.5 µM,-9.83% (inactive)
same,inhibition,"[16]; cisplatin combination, at 0.5 µM",15.9%
same,inhibition,"[16]; cisplatin combination, at 5 µM",-11.8%
same,inhibition,"[16]; measured here: BGB IC40 combination 0.05 uM, at 0.05 µM",27.5%
same,inhibition,"[16]; single agent, at 5 µM",-16.8%
same,inhibition,[17]; at 0.5 µM,-3.66% (inactive)
same,inhibition,"[17]; cisplatin combo, at 5 µM",2.43%
same,inhibition,"[17]; measured here: BGB IC40 combination, at 0.05 µM",-11.1%
same,inhibition,[17]; [22],16.7%
same,inhibition,"[17]; single agent, at 5 µM",-9.78%
same,inhibition,[18]; at 0.5 µM,-6.67% (inactive)
same,inhibition,[18]; [20],-7.74%
same,inhibition,[18]; [21],-6.13%
same,inhibition,"[18]; single agent, at 0.05 µM",12.4%
same,inhibition,"[18]; single agent, at 5 µM",12.2%
